Source: the supplement of paper PMC10849652
About 8,800 targets were measured; listed, in parts, are those with a hit and a random draw of the rest. About 0.5% of all pairs of compound and target were hits.

How the values were obtained:
Test in all cases: log2 fold change, soluble protein after heating vs DMSO (PISA); higher = thermal stabilisation; K562 lysate, 10 uM; active = over 0.2 and 3.5 SD of the protein, either way, in both replicates (recomputed)
[1] = compound: C1=CC=C(C=C1)[C@H](COC2=CC3=C(C=C2)NC(=O)N3)NC(=O)C4=CC=CN(C4=O)CC5=CC(=C(C=C5)F)F
Procedure, shortened: (§1)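 Values give the log-two fold change in thermal stability against solvent controls, from duplicates. Crude K562 extract at 1 mg/mL protein, made by dounce homogenisation in PBS pH 7.4 with 1 mM MgCl2, was treated with 10 μM compound for 30 min. After 3 min heating across 48°C-58°C, aliquots were pooled, adjusted to 0.5% NP-40 at 4°C and centrifuged at 21,000xg for 90 min. The supernatant was measured by TMTpro 16plex LC-MS/MS with channel sums equalised.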

[2] = compound: CC1=C(SC2=C1C(=N[C@H](C3=NN=C(N32)C)CC(=O)N)C4=CC=C(C=C4)Cl)C
Procedure, shortened: as §1

[3] = compound: CC1=C2C(=CC=C1)N=C(N(C2=O)C3=CC=CC=C3C)CN4C=NC5=C(N=CN=C54)N
Procedure, shortened: as §1

[4] = compound: Cc1sc2c(c1C)C(c1ccc(Cl)cc1)=N[C@@H](CC(=O)OC(C)(C)C)c1nnc(C)n1-2
Procedure, shortened: as §1

[5] = compound: c1ccc([C@@H]2C[C@H]2NC2CCNCC2)cc1
Procedure, shortened: as §1

Measured: log2 fold change

PDAP1 (UniProt Q13442)
inactive: [1] 0.004 | [2] 0.042 | [3] 0.008 | [4] 0.084 | [5] -0.112

PRKCSH isoform 2 (UniProt P14314)
inactive: [1] 0.084 | [2] -0.09 | [3] -0.067 | [4] -0.128 | [5] -0.33

PFKFB4 (UniProt Q16877)
Sequence of UniProt Q16877 (Q16877 whole entry, looked up): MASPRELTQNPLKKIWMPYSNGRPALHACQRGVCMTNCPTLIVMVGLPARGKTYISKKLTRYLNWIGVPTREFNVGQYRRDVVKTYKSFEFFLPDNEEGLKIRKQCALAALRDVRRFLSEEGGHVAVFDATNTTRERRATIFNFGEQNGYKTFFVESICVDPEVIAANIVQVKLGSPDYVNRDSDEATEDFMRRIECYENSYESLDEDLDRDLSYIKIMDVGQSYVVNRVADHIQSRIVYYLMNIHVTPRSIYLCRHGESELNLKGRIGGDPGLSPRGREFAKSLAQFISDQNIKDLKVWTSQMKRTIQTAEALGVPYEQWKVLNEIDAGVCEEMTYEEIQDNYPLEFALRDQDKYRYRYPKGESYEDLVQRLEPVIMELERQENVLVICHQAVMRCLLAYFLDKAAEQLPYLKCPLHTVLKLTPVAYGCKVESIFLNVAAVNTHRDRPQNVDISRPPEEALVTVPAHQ
inactive: [1] -0.066 | [2] 0.023 | [3] 0.059 | [4] -0.053 | [5] -0.007

PRKAB2 (UniProt O43741)
Sequence of UniProt O43741 (O43741 whole entry, looked up): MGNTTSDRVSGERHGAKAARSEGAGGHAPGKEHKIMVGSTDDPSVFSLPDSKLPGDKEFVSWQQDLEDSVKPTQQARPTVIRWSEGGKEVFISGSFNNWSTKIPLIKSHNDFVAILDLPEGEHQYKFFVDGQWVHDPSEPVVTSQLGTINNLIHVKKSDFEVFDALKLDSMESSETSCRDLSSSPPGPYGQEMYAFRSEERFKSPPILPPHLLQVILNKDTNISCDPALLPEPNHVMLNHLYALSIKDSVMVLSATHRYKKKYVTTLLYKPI
inactive: [1] 0.1 | [2] -0.012 | [3] 0.009 | [4] -0.047 | [5] -0.418

PELO (UniProt Q9BRX2)
inactive: [1] -0.014 | [2] 0.05 | [3] 0.034 | [4] 0.087 | [5] 0.27

PLEKHA5 isoform 6 (UniProt Q9HAU0)
inactive: [1] 0 | [2] -0.112 | [3] -0.06 | [4] -0.013 | [5] 0.045

PFKFB2 (UniProt O60825)
inactive: [1] 0.016 | [2] 0.001 | [3] 0.03 | [4] -0.001 | [5] -0.008

PHGDH (UniProt O43175)
inactive: [1] -0.014 | [2] 0.017 | [3] 0.047 | [4] 0.046 | [5] 0.052

PHLDB1 (UniProt Q86UU1)
inactive: [1] -0.006 | [2] 0.007 | [3] 0.054 | [4] -0.027 | [5] 0.036

PDXDC1 (UniProt Q6P996)
Sequence of UniProt Q6P996 (Q6P996 whole entry, looked up): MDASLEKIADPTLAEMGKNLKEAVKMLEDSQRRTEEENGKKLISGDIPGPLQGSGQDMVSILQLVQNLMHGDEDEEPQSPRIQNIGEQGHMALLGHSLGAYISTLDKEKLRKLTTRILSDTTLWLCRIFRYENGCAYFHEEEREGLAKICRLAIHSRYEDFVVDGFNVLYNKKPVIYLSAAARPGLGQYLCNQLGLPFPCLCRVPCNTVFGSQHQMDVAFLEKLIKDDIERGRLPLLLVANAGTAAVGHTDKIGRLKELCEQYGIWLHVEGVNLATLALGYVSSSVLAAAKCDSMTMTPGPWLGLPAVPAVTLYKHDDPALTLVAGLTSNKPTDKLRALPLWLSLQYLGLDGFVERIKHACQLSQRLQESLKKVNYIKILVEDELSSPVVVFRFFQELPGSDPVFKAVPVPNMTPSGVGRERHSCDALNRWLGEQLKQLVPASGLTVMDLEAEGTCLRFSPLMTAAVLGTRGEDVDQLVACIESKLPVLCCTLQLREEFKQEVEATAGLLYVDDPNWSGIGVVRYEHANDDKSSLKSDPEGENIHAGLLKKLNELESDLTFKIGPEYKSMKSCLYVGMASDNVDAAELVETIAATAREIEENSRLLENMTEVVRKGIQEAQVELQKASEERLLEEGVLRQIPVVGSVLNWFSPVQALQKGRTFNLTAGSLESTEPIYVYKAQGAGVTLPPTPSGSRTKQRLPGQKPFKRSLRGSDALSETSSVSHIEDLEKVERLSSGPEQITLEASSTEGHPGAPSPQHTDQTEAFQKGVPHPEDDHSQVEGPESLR
inactive: [1] 0.025 | [2] 0.022 | [3] 0.01 | [4] 0.02 | [5] 0.014

PRMT7 (UniProt Q9NVM4)
inactive: [1] -0.002 | [2] -0.029 | [3] 0.009 | [4] -0.039 | [5] 0.014

PTK2B (UniProt Q14289)
Sequence of UniProt Q14289 (Q14289 whole entry, looked up): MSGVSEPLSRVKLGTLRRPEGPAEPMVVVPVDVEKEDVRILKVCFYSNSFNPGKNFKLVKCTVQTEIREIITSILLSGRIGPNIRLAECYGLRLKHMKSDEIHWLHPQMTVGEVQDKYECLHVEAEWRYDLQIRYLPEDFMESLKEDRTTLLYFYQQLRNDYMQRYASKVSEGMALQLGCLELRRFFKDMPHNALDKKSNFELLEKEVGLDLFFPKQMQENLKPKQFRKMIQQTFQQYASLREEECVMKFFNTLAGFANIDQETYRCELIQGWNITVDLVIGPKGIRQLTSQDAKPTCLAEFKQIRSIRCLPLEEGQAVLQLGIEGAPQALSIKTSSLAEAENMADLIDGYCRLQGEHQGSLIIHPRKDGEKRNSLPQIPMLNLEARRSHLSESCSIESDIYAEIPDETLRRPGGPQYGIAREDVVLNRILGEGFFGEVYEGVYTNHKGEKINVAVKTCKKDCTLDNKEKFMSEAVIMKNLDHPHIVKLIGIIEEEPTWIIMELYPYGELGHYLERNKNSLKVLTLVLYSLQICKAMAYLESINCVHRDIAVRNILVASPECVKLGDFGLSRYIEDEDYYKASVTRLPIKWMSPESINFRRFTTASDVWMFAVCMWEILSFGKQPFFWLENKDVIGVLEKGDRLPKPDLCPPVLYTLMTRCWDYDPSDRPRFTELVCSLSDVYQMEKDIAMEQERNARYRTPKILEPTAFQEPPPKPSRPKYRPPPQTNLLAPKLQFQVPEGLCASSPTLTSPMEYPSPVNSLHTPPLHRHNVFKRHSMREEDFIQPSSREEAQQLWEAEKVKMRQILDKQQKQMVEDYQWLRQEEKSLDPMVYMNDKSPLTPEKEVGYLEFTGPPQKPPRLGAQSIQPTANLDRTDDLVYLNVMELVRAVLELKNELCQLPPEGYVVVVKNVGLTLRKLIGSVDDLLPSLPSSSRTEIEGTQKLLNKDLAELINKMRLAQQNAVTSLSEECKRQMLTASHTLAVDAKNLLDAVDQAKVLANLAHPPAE
inactive: [1] -0.056 | [2] -0.012 | [3] -0.036 | [4] -0.009 | [5] -0.034

PTGS1 isoform 6 (UniProt P23219)
Sequence of UniProt P23219 (P23219 whole entry, looked up): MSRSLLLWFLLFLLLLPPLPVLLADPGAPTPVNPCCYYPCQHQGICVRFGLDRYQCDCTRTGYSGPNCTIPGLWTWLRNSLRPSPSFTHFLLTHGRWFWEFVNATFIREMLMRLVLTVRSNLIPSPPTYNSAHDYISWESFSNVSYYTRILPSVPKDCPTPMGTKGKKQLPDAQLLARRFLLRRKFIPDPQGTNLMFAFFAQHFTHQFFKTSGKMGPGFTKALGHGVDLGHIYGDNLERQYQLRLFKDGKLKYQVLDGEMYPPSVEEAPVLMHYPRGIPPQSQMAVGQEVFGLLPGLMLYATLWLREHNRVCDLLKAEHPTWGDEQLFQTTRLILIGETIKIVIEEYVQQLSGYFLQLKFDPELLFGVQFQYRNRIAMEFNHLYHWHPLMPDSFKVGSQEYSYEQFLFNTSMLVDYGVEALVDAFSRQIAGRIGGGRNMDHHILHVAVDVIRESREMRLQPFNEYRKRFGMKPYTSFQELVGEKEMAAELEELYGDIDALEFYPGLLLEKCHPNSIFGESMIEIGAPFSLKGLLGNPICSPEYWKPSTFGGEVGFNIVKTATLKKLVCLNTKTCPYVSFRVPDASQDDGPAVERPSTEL
inactive: [1] -0.007 | [2] -0.035 | [3] 0.077 | [4] -0.026 | [5] -0.11

POLR2B (UniProt P30876)
inactive: [1] -0.021 | [2] 0.024 | [3] 0.019 | [4] 0.021 | [5] 0.013

PLEKHO2 (UniProt Q8TD55)
Sequence of UniProt Q8TD55 (Q8TD55 whole entry, looked up): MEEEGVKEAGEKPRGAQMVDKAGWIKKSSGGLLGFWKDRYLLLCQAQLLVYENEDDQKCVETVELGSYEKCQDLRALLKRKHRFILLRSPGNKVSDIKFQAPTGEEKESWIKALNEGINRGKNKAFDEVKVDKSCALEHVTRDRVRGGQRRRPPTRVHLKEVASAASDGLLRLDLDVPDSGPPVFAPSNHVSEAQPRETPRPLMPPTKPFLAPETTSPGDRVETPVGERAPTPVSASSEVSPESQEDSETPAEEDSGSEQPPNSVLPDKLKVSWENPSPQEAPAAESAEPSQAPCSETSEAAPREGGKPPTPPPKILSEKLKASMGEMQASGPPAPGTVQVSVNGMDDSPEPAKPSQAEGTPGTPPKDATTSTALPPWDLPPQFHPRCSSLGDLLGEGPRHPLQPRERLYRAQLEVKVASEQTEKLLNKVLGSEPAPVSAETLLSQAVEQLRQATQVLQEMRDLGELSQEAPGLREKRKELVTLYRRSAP
inactive: [1] -0.158 | [2] 0.077 | [3] -0.076 | [4] -0.107 | [5] 0.043

PKP3 isoform 2 (UniProt Q9Y446)
Sequence of UniProt Q9Y446 (Q9Y446 whole entry, looked up): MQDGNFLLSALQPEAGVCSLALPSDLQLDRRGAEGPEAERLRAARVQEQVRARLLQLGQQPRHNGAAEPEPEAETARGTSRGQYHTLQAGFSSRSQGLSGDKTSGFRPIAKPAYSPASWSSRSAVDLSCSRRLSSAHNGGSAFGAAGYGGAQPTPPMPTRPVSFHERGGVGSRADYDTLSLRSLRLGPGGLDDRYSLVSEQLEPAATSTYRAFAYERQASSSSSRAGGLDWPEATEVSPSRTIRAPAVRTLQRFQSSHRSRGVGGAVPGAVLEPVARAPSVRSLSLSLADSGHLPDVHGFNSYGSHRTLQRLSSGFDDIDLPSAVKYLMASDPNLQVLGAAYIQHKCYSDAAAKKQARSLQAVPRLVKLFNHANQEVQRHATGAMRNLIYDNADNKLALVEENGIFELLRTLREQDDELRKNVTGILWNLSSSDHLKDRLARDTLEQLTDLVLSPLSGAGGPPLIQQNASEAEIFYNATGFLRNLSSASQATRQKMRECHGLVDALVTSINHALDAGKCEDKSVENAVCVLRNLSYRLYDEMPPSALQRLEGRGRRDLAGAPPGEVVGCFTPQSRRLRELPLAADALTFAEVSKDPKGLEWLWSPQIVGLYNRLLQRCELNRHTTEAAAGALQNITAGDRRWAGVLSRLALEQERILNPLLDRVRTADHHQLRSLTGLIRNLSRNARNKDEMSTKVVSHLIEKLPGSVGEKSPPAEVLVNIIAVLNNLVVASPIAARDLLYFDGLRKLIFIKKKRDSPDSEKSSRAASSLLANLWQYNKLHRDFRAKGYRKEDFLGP
inactive: [1] -0.049 | [2] 0.014 | [3] 0.002 | [4] 0.062 | [5] -0.004

PSMB9 (UniProt P28065)
inactive: [1] 0.074 | [2] 0.159 | [3] 0.111 | [4] -0.095 | [5] -0.013

QKI (UniProt Q96PU8)
inactive: [1] -0.071 | [2] -0.001 | [3] -0.023 | [4] 0.04 | [5] -0.034

POGK (UniProt Q9P215)
inactive: [1] -0.142 | [2] 0.13 | [3] -0.008 | [4] 0.016 | [5] -0.068

PFDN2 (UniProt Q9UHV9)
inactive: [1] 0.044 | [2] -0.055 | [3] -0.016 | [4] -0.008 | [5] 0.063

PPP2R5C isoform 5 (UniProt Q13362)
inactive: [1] -0.068 | [2] 0.011 | [3] -0.02 | [4] -0.024 | [5] 0.071

PPME1 isoform 4 (UniProt Q9Y570)
Sequence of UniProt Q9Y570 (Q9Y570 whole entry, looked up): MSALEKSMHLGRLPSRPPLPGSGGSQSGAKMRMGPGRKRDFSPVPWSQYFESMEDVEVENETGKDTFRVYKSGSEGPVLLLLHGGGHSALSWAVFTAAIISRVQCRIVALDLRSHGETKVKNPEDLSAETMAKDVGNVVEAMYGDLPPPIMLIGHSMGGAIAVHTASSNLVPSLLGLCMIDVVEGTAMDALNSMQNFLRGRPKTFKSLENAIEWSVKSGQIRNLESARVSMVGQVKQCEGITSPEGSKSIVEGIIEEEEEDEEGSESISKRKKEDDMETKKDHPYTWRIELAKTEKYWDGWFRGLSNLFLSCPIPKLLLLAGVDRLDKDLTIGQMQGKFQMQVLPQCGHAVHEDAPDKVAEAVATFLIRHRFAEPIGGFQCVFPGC
inactive: [1] -0.004 | [2] 0.013 | [3] -0.019 | [4] 0.021 | [5] 0.007

PHKA1 (UniProt P46020)
inactive: [1] 0.033 | [2] 0.02 | [3] 0 | [4] -0.008 | [5] 0.001

PFN1 (UniProt P07737)
Sequence of UniProt P07737 (P07737 whole entry, looked up): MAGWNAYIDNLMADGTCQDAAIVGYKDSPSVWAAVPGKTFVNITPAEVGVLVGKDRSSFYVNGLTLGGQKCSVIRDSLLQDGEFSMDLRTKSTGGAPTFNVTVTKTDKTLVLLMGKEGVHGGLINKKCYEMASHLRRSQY
inactive: [1] -0.004 | [2] 0.009 | [3] 0 | [4] -0.004 | [5] -0.007
